Screens deposited in PubChem by Broad Institute.
PAX8 reporter – inhibitors of PAX8 transcriptional activity in RMG-I cells; 360,000 tested, 1.2% active; inhibition, % at 12.6 µM; RMG-I TPO-luciferase reporter, SteadyGlo, 24 h;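 active = mean replicate inhibition at least 60% with every replicate also reaching 60%; inconclusive = only one of the two criteria is met; inactive = mean below 60% and not all replicates reaching 60%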;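 note: luciferase light reporting Pax8 driven TPO promoter activity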
F508del corr – correctors of CFTR F508del function in bronchial epithelial cells | CFBE cells, YFP halide quenching; stimulated with forskolin plus potentiator P3; % fluorescence drop versus neutral controls | AID 720511 | 350,000 tested, 0.36% active | activity (quench increase), % at 7.58 µM;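 active = mean added fluorescence quench of at least 8% versus neutral control, with both replicates also reaching 8%; inconclusive = only one of the mean or replicate conditions met; inactive = mean below 8% and not both replicates reaching 8%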;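 note: cells transiently co-express mutant CFTR-F508del with the halide-sensitive YFP; corrector assay measuring rescue of mutant channel to the surface after 24 h compound exposure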
EWS-Fli block – blocks EWS/Fli oncoprotein-driven transcription. A673 NR0B1-luciferase reporter, viability-normalised. inhibition, % at 12.6 µM. 350,000 tested, 0.67% active. AID 651661;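 active = mean inhibition of at least 50% after viability correction, with every replicate also passing that limit; inconclusive = mean reaches 50% but only one of two replicates passes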;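 note: firefly luciferase signal divided by Alamar Blue viability fluorescence both relative to DMSO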
LGR2 antag – blocks bursicon-induced cAMP signaling via Drosophila LGR2; AID 720647; inhibition, % at 9.99 µM; 380,000 tested, 0.35% active; HEK293 LGR2, CRE-luciferase, bursicon-stimulated, 4 h;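 active = drop in luminescence signal, shown as inhibition above about 50% in the replicate tests, limit read from the data, passing the limit was not always enough; inconclusive = probably only some replicates passing the limit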;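 note: agonist challenge used bursicon conditioned medium at about half maximal strength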
Hits are given with their value; i = inactive; ? = inconclusive; nt = no result given; ! = repeats disagree. Hits are enriched below; roughly 1.8% of the tested compounds scored in any of these assays.

SMILES | PAX8 reporter | F508del corr | EWS-Fli block | LGR2 antag
C[C@@H]1CCCCO[C@@H](CN(C)C(=O)Cc2ccccc2)[C@@H](C)CN([C@@H](C)CO)C(=O)c2cc(NC(=O)Nc3ccc(C(F)(F)F)cc3)ccc2O1 | 79.1 | i | i | i
COCC(=O)N(C)C[C@@H]1Oc2cc(-c3ccc(OC)cc3)ccc2S(=O)(=O)N([C@@H](C)CO)C[C@@H]1C | nt | i | i | i
CC(=O)Nc1cc(-c2cccc(C(=O)NCCN(C)C)c2)cn2c(-c3cccc(C(F)(F)F)c3)cnc12 | 106 | i | 55 | i
N#Cc1cccc(-c2ccc([C@@H]3[C@@H]4CN(S(=O)(=O)c5ccc(-c6ccccc6)cc5)C[C@H]3N4)cc2)c1 | i | i | 74.4 | i
Cc1ccc(S(=O)(=O)N(C)C[C@@H]2Oc3ccc(NC(=O)Nc4ccc5c(c4)OCO5)cc3CC(=O)N([C@H](C)CO)C[C@@H]2C)cc1 | i | i | 56 | i
O=C(Nc1nc2c(F)cc(F)cc2s1)c1ccccn1 | i | i | 53 | 60
O=C(CN1CCN(c2ccccc2F)CC1)NC(=O)NCc1ccco1 | i | i | i | i
Nc1ccc(-c2nc3ccc(N)cc3[nH]2)cc1 | i | i | i | i
COc1ccc(CN(C)C[C@H]2OCCCC[C@@H](C)Oc3ccc(NS(=O)(=O)c4ccc(OC)cc4)cc3C(=O)N([C@@H](C)CO)C[C@H]2C)cc1 | i | i | i | i
COc1ccc(S(=O)(=O)Nc2ccc3c(c2)CC(=O)N([C@@H](C)CO)C[C@@H](C)[C@@H](CN(C)Cc2ccc(C(F)(F)F)cc2)O3)cc1 | i | i | i | i
Cc1cc(Br)c(NC(=O)COC(=O)CC2CC3CCC2C3)c(Br)c1 (configuration not stated) | i | i | i | i
COc1cccc(OCC(O)CN2CCC(CN3C(=O)c4cccc5cccc(c45)C3=O)CC2)c1 (configuration not stated) | i | i | i | i
CCc1cc2c3c(c1)C(C)CC(C)(C)N3C(=O)/C2=C1\SC(=O)NC1=O (configuration not stated) | i | i | i | i
O=C(CSc1nnc(-c2ccc(F)cc2)c2ccccc12)Nc1ccccc1 | i | nt | 63 | i
CCCCNc1nc(NC)nc(Cl)c1SC | i | i | i | i
O=C(CN1CCOc2ccccc21)NCc1ccc(Cl)cc1 | i | 9.2 | i | i
COc1ccc(C#Cc2ccc([C@@H]3[C@H](CO)N4CCCCN(C(=O)Nc5ccc(F)cc5)C[C@@H]34)cc2)cc1 | 107.2 | i | nt | i
CCCOc1ccc(C(=O)N/N=C/c2c[nH]c3ccc(Br)cc23)cc1 | i | i | i | i
CC1=NN(c2ccccc2)C(=O)C1N=Nc1cccc(O)c1 (configuration not stated) | i | 19 | i | i
CCSc1nsc(NC(=O)Nc2cccc(F)c2)n1 | 90.4 | nt | i | i
COCC1CCCCN1C(=O)c1cccc(OC2CCN(C(=O)C3CC3)CC2)c1 (configuration not stated) | i | i | i | i
COc1cc2cc(-c3ccc(OC)c(OC)c3C)nc(N)c2cc1OC | 71 | i | 52 | i
CC(NC(=O)COC(=O)c1ccc2ccccc2n1)C1CC2CCC1C2 (configuration not stated) | i | i | i | i
Cc1noc(C)c1NC(=O)Nc1ccc2c(c1)C(=O)N([C@@H](C)CO)C[C@H](C)[C@H](CN(C)C(=O)Nc1ccccc1)O2 | nt | i | i | i
CN(C)CC(=O)N1CCCCN2[C@H](CO)[C@H](c3ccc(/C=C/c4ccccc4)cc3)[C@H]2C1 | 78 | i | i | i
SMILES | PAX8 reporter | F508del corr | EWS-Fli block | LGR2 antag
FC(F)(F)c1cccc(Cn2c3[n+](c4ccc(C(F)(F)F)cc42)CCCCC3)c1 | i | i | i | i
C[C@H](CO)N1C[C@H](C)[C@H](CN(C)C(=O)c2ccc3c(c2)OCO3)Oc2cc(C#Cc3ccccc3F)ccc2S1(=O)=O | i | 8.8 | i | i
Cc1cc(C)c(C(=O)NC2CCCc3c2cnn3-c2cccc(C)c2C)o1 (configuration not stated) | i | 8.4 | i | i
COCCNc1nc(NCc2ccc(NC(C)=O)cc2)c2sc(-c3ccccc3)cc2n1 | 86 | i | i | i
CCCCC1Cc2[nH]c(=S)[nH]c(=O)c2C(c2ccc(F)cc2)O1 (configuration not stated) | 95 | i | i | i
O=C(C[C@@H]1CC[C@H]2[C@@H](COC[C@H](O)CN2C(=O)c2ccncc2)O1)Nc1ccc(-c2ccccc2)cc1 | i | i | i | i
Cc1ccc2c(c1)[C@H]1[C@H](CO2)[C@H](c2ccccc2)[C@]2(C)C(=O)Nc3ccccc3C(=O)N12 | i | i | 57 | i
Cc1ccc(Cl)cc1N1CCN(C(=O)c2noc(C(C)C)c2[N+](=O)[O-])CC1 | 118.9 | i | 56.2 | i
Cc1ccc(NC(=O)c2ccccc2)cc1 | i | nt | nt | nt
CCN1/C(=C/C=C/C=C/C=C/c2sc3ccccc3[n+]2CC)Sc2ccccc21 | i | i | i | i
CCCCC(=O)NC(c1ccc(N(CC)CC)cc1)c1ccc2cccnc2c1O (configuration not stated) | 93.5 | i | i | nt
Cc1ccccc1S(=O)(=O)N1C[C@H](O)COC[C@H]2O[C@H](CC(=O)N3CCC(Cc4ccccc4)CC3)CC[C@@H]21 | i | i | i | i
CCCC#Cc1cnc2c(c1)C(=O)N([C@@H](C)CO)C[C@@H](C)[C@@H](CN(C)C(=O)Nc1ccccc1F)O2 | nt | i | i | i
C(=N\Nc1nc(-c2ccccc2)cs1)/c1ccncc1 | i | i | i | i
C[C@H]1CN([C@@H](C)CO)C(=O)Cc2cc(NC(=O)Nc3ccc(C(F)(F)F)cc3)ccc2O[C@H]1CN(C)S(=O)(=O)c1ccccc1 | nt | 11 | i | nt
O=C(Cn1ncc(Cl)c(Cl)c1=O)NC(=O)NC1CCCCC1 | 91 | i | 62 | 96
COCC(=O)N1CCCCN2[C@H](CO)[C@H](c3ccc(-c4cccc(C)c4)cc3)[C@@H]2C1 | i | i | i | 62
O=C(NCCCn1ccnc1)c1cccc(Cl)c1 | i | i | i | i
CCOc1ccc(C(CC(=O)O)NC(=O)C2c3ccccc3Oc3ccccc32)cc1 (configuration not stated) | i | i | i | i
Brc1ccc(-c2nc(-c3ccccn3)no2)o1 | nt | nt | nt | 75
COc1ccc(S(=O)(=O)Nc2ccc3c(c2)C(=O)N([C@H](C)CO)C[C@@H](C)[C@@H](CN(C)Cc2ccc(C(F)(F)F)cc2)OCCCC[C@@H](C)O3)cc1 | 110 | i | i | i
CCOc1ccc2[nH]c(=O)c(CN(Cc3ccc(F)cc3)C(=O)N3CCCC3)cc2c1 | i | nt | nt | nt
